In all, about 16,000 sequences were measured (“rpm ratio (pull-down/input)”: median about 0.94, highest 2% from about 1.7 on). Shown is part of a subset that was picked to be rich in the highest values.

The target of this assay is T1, MBP-FoxP1dN (Mus musculus, UniProt P58462 326-579).
T1 sequence: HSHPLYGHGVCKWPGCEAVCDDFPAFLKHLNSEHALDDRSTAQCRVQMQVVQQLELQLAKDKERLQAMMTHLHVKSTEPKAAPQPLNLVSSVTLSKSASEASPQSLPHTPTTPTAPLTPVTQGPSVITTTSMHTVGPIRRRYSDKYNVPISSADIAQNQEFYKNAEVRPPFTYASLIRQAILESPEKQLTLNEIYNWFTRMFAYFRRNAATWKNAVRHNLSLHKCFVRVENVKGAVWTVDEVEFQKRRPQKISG
The experiment in a line: PD-seq (MBP pull-down with sequencing); 20 mM Tris-HCl pH 7.5, 100 mM NaCl, 1.5 mM MgCl2, 0.4 uM protein, 0.1 uM dsDNA library, 30 min, room temperature, amylose pull-down; high values mean tight binding. The following applies: protein: recombinant; tags: His6-MBP; chain copies: 2; dsDNA, one strand shown. In outline:
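A fragment of mouse FoxP3 or FoxP1 without its N-terminus, carrying a His6-MBP tag and produced in E. coli, was combined at 0.4 µM with a 0.1 µM degenerate double-stranded DNA library filled in with Klenow. The mixture sat for 30 min at room temperature in Tris pH 7.5 buffer containing NaCl and MgCl2. Protein–DNA complexes were captured on amylose resin, washed three times, and the DNA was freed with proteinase K, barcoded by PCR and sequenced on Illumina. Binding is expressed as reads-per-million enrichment of pull-down over input, with replicates pooled.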
“GATGATTGTTCTCCCAGCTGATGAATTGATTGTATCGAGTAAACAAATTTTCCTAATCTTTCTGTTCAAGCGCCATCTAC”: the binding signal was 1.54 RPM ratio (pull-down/input).

Turning to “GATGATTGTTCTCCCAGCTGATGAATTTAGTTTATCGAGTAAACAAATTTTCCTAATCTTTCTGTTCAAGCGCCATCTAC”, the binding signal was 1.89 RPM ratio (pull-down/input).

“GATGATTGTTCTCCCAGCTGATGAATTGCTCTTATCGAGTAAACAAATTTTCCTAATCTTTCTGTTCAAGCGCCATCTAC”: the binding signal was 1.17 RPM ratio (pull-down/input).

In the case of “GATGATTGTTCTCCCAGCTGATGAATTCTATTGTTCGAGTAAACAAATTTTCCTAATCTTTCTGTTCAAGCGCCATCTAC”, the binding signal is 1.99 RPM ratio (pull-down/input).

“GATGATTGTTCTCCCAGCTGATGAATTTAATATGTCGAGTAAACAAATTTTCCTAATCTTTCTGTTCAAGCGCCATCTAC”: the binding signal is 0.979 RPM ratio (pull-down/input).

Take “GATGATTGTTCTCCCAGCTGATGAATTCCGTAAATCGAGTAAACAAATTTTCCTAATCTTTCTGTTCAAGCGCCATCTAC”: the binding signal was 1.2 RPM ratio (pull-down/input).

Regarding “GATGATTGTTCTCCCAGCTGATGAATTTATTACTTCGAGTAAACAAATTTTCCTAATCTTTCTGTTCAAGCGCCATCTAC”, the binding signal was 1.29 RPM ratio (pull-down/input).

With “GATGATTGTTCTCCCAGCTGATGAATTTTTTAGATCGAGTAAACAAATTTTCCTAATCTTTCTGTTCAAGCGCCATCTAC”, the binding signal is 0.923 RPM ratio (pull-down/input).

Take “GATGATTGTTCTCCCAGCTGATGAATTTGTAAGATCGAGTAAACAAATTTTCCTAATCTTTCTGTTCAAGCGCCATCTAC”: the binding signal is 1.09 RPM ratio (pull-down/input).

Take “GATGATTGTTCTCCCAGCTGATGAATTATGTTTATCGAGTAAACAAATTTTCCTAATCTTTCTGTTCAAGCGCCATCTAC”: the binding signal is 2.99 RPM ratio (pull-down/input).

As to “GATGATTGTTCTCCCAGCTGATGAATTACAAATGTCGAGTAAACAAATTTTCCTAATCTTTCTGTTCAAGCGCCATCTAC”, the binding signal was 1.44 RPM ratio (pull-down/input).

Take “GATGATTGTTCTCCCAGCTGATGAATTTTAGTAATCGAGTAAACAAATTTTCCTAATCTTTCTGTTCAAGCGCCATCTAC”: the binding signal is 1.75 RPM ratio (pull-down/input).

“GATGATTGTTCTCCCAGCTGATGAATTTCGAGTTTCGAGTAAACAAATTTTCCTAATCTTTCTGTTCAAGCGCCATCTAC”: the binding signal was 0.851 RPM ratio (pull-down/input).

Turning to “GATGATTGTTCTCCCAGCTGATGAATTGAATGTTTCGAGTAAACAAATTTTCCTAATCTTTCTGTTCAAGCGCCATCTAC”, the binding signal is 1.01 RPM ratio (pull-down/input).

For the sequence “GATGATTGTTCTCCCAGCTGATGAATTATACTGCTCGAGTAAACAAATTTTCCTAATCTTTCTGTTCAAGCGCCATCTAC”, the binding signal is 0.951 RPM ratio (pull-down/input).

Regarding “GATGATTGTTCTCCCAGCTGATGAATTAGGTATATCGAGTAAACAAATTTTCCTAATCTTTCTGTTCAAGCGCCATCTAC”, the binding signal was 0.972 RPM ratio (pull-down/input).

In the case of “GATGATTGTTCTCCCAGCTGATGAATTTGTTTTTTCGAGTAAACAAATTTTCCTAATCTTTCTGTTCAAGCGCCATCTAC”, the binding signal is 2.09 RPM ratio (pull-down/input).

As to “GATGATTGTTCTCCCAGCTGATGAATTAGCTCAGTCGAGTAAACAAATTTTCCTAATCTTTCTGTTCAAGCGCCATCTAC”, the binding signal was 0.833 RPM ratio (pull-down/input).

For the sequence “GATGATTGTTCTCCCAGCTGATGAATTGTTCTATTCGAGTAAACAAATTTTCCTAATCTTTCTGTTCAAGCGCCATCTAC”, the binding signal was 1.34 RPM ratio (pull-down/input).

With “GATGATTGTTCTCCCAGCTGATGAATTGCCCCCATCGAGTAAACAAATTTTCCTAATCTTTCTGTTCAAGCGCCATCTAC”, the binding signal is 0.972 RPM ratio (pull-down/input).

On to “GATGATTGTTCTCCCAGCTGATGAATTTTTGTTGTCGAGTAAACAAATTTTCCTAATCTTTCTGTTCAAGCGCCATCTAC”, for which the binding signal is 2.85 RPM ratio (pull-down/input).

As for “GATGATTGTTCTCCCAGCTGATGAATTCTTTTTATCGAGTAAACAAATTTTCCTAATCTTTCTGTTCAAGCGCCATCTAC”, the binding signal was 1 RPM ratio (pull-down/input).

In the case of “GATGATTGTTCTCCCAGCTGATGAATTGTTTTCTTCGAGTAAACAAATTTTCCTAATCTTTCTGTTCAAGCGCCATCTAC”, the binding signal was 2.03 RPM ratio (pull-down/input).

For the sequence “GATGATTGTTCTCCCAGCTGATGAATTACTATAATCGAGTAAACAAATTTTCCTAATCTTTCTGTTCAAGCGCCATCTAC”, the binding signal was 1.27 RPM ratio (pull-down/input).

As for “GATGATTGTTCTCCCAGCTGATGAATTATCCGATTCGAGTAAACAAATTTTCCTAATCTTTCTGTTCAAGCGCCATCTAC”, the binding signal is 0.95 RPM ratio (pull-down/input).

With “GATGATTGTTCTCCCAGCTGATGAATTAAACAACTCGAGTAAACAAATTTTCCTAATCTTTCTGTTCAAGCGCCATCTAC”, the binding signal was 1.84 RPM ratio (pull-down/input).

For the sequence “GATGATTGTTCTCCCAGCTGATGAATTAATTTCCTCGAGTAAACAAATTTTCCTAATCTTTCTGTTCAAGCGCCATCTAC”, the binding signal was 0.884 RPM ratio (pull-down/input).

As for “GATGATTGTTCTCCCAGCTGATGAATTTTTAATCTCGAGTAAACAAATTTTCCTAATCTTTCTGTTCAAGCGCCATCTAC”, the binding signal was 0.864 RPM ratio (pull-down/input).

Take “GATGATTGTTCTCCCAGCTGATGAATTTGTGTCATCGAGTAAACAAATTTTCCTAATCTTTCTGTTCAAGCGCCATCTAC”: the binding signal was 1.48 RPM ratio (pull-down/input).

As to “GATGATTGTTCTCCCAGCTGATGAATTTCAGTGTTCGAGTAAACAAATTTTCCTAATCTTTCTGTTCAAGCGCCATCTAC”, the binding signal was 0.983 RPM ratio (pull-down/input).

Consider “GATGATTGTTCTCCCAGCTGATGAATTTATCTCCTCGAGTAAACAAATTTTCCTAATCTTTCTGTTCAAGCGCCATCTAC”, for which the binding signal is 1.08 RPM ratio (pull-down/input).

Turning to “GATGATTGTTCTCCCAGCTGATGAATTACTCACATCGAGTAAACAAATTTTCCTAATCTTTCTGTTCAAGCGCCATCTAC”, the binding signal was 1.28 RPM ratio (pull-down/input).

Consider “GATGATTGTTCTCCCAGCTGATGAATTCCTGTGTTCGAGTAAACAAATTTTCCTAATCTTTCTGTTCAAGCGCCATCTAC”, for which the binding signal was 1.26 RPM ratio (pull-down/input).
